This passage reports inhibition results from PubChem BioAssay AID651702 (NMMLSC, 2012).

Hit rate of the full screen: of about 360,000 compounds, about 2,400 (0.67%) were called active.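 Rule for the calls: active = inhibition above about 55% (limit read from the data); inconclusive = no clear call, values can overlap the other calls; inactive = the rest.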 The entries come from a sample that favours actives as a whole.

The assay is described as follows: LAMP-1 surface exposure blockers, TALL-104 cells – cell-based, flow cytometry, MLPCN library, primary screen (AID 651702). Conditions: TALL-104 LAMP-1 surface exposure, at 10 µM, active compounds read high, cells stimulated with thapsigargin and PMA.
As for `CSc1nc2sc3c(c2c(=O)[nH]1)CCc1ccccc1-3`, the inhibition (in general, the drop in the measured response relative to a control, in per cent) is -6.9% (inactive).

Turning to `COCCc1nn2c(=O)cc(COC(=O)c3cc(OC)c(OC)c(OC)c3)nc2s1`, the inhibition is -0.5% (inactive).

Turning to `CCCCCCCCN1C(=O)[C@H](CC(=O)NCc2cccc3ccccc23)C[C@@]2(C(=O)OC)CCCCC=C12`, the inhibition is 5.4% (inactive).

Turning to `C(=C\c1ccccc1)/CSc1nnc(-c2cccnc2)n1Cc1ccco1`, the inhibition was -1% (inactive).

Turning to `O=C(Cc1ccc(-n2c(=O)[nH]c3ccccc3c2=O)cc1)N1CCN(c2cccc(Cl)c2)CC1`, the inhibition is -0.7% (inactive).

For the compound `COc1ccc(C(O)c2nc(-c3ccc(OC)nc3)cs2)cc1` (configuration not stated), the inhibition is -0.4% (inactive).

As to `Cc1cccc(C)c1NC(=O)COC(=O)c1ccccc1O`, the inhibition was -9.6% (inactive).

In the case of `COc1cc(NC(=O)c2ccccc2)c(OC)cc1NC(=O)Cc1ccccc1`, the inhibition is 0% (inactive).

In the case of `CC(C)Cn1cnc2c(SCc3ccc(Cl)cc3)nc(N)nc21`, the inhibition is 90.1% (active).

In the case of `COc1cccc(CN(C)CC(O)COC(c2ccccc2)c2ccccc2C)c1` (configuration not stated), the inhibition is 60.5% (active).

With `CSCCC(C(=O)NC(C)(C)C)n1c(-c2ccccc2)nc2ccccc21` (configuration not stated), the inhibition was -0.9% (inactive).

Consider `COc1ccc(-c2cc(=O)oc3cc(OC(C)C(=O)NCC4CCC(C(=O)O)CC4)ccc23)cc1` (configuration not stated), for which the inhibition was 19.5% (inactive).

`CCCCN(CCCC)CC(O)Cn1c2ccccc2c(=O)c2ccccc21` (configuration not stated): the inhibition was 11.9% (inactive).

As for `CCOc1ccc(N2C(=O)CN(c3cccc4ccccc34)C2=S)cc1`, the inhibition was -2.1% (inactive).

As for `Cn1sc(=O)c2cc(S(=O)(=O)NC3CC3)ccc21`, the inhibition was 100% (active).

`COC(=O)[C@@H](Cc1ccccc1)NC(=O)NCCc1ccccc1`: the inhibition is 2.5% (inactive).

On to `Cc1cc(C)cc(NC(=O)c2cccc(NC(=O)C3C4CC5OC(=O)C3C5C4)c2)c1` (configuration not stated), for which the inhibition is -3.6% (inactive).

In the case of `COc1ccc(-c2oc3ncnc(NCCCO)c3c2-c2ccc(OC)cc2)cc1`, the inhibition was 70.3% (active).

As to `C=CCn1c(SCC(=O)Nc2ccc(NC(C)=O)cc2)nc2sc(C)c(C)c2c1=O`, the inhibition was -3.1% (inactive).

As for `CCCCCn1nnnc1-c1nc2cc3ccccc3cc2[nH]c1=O`, the inhibition was 56.3% (active).

Consider `CCOC(=O)N1CCN(c2cc(C)c([N+](=O)[O-])cc2F)CC1`, for which the inhibition is -1% (inactive).

For `C/C=C/c1ccc(OCC(O)CN2CCCCCCC2)c(OC)c1` (configuration not stated), the inhibition is -1% (inactive).

In the case of `O=C(Cc1coc2ccc3ccccc3c12)NCc1cccs1`, the inhibition was -2.5% (inactive).

On to `O=C1CCC([N+](=O)[O-])C(c2ccccc2Br)N1` (configuration not stated), for which the inhibition is -1.2% (inactive).

For the compound `COc1ccc(S(=O)(=O)N(C)C)cc1NC(=O)COC(=O)c1n[nH]c2ccccc12`, the inhibition was -22.7% (inactive).

With `CCCCC[C@H](C)N1C[C@@H](COCc2ccccc2)Oc2cc(N3CC[C@@H](N(C)C)C3)ccc2S1(=O)=O`, the inhibition was 56.2% (active).

In the case of `O=C(NCC1CCCO1)C1CCN(C2CCN(C(=O)C3CCCCC3)CC2)CC1` (configuration not stated), the inhibition was 1.8% (inactive).

Consider `O=C(CCCN1CCc2[nH]c3ccc(F)cc3c2C1)c1ccc(F)cc1`, for which the inhibition was 38.3% (inactive).

As for `CCc1oc(-c2ccc(OC)cc2)c(C(=O)OCCCCCO)c1C(C)OCCO` (configuration not stated), the inhibition was 3.7% (inactive).

As for `Cc1cnc(C(=O)OCC(=O)N2CCc3ccccc32)cn1`, the inhibition was 0.3% (inactive).

`CCOC(=O)[C@]12CCCC=C1N(CCC1=CCCCC1)C(=O)[C@H](CC(=O)NCCCCc1ccccc1)C2`: the inhibition is 11.5% (inactive).

For the compound `COC(=O)COc1ccc(C2NC(=O)NC(C)=C2C(=O)NCc2ccccc2)cc1OC` (configuration not stated), the inhibition is -3.7% (inactive).

For `COc1ccc(CC(N)c2csc(NC(=O)Cc3ccccc3)n2)cc1` (configuration not stated), the inhibition was -2.9% (inactive).

Regarding `CCN(CC)S(=O)(=O)c1ccc(NC(=O)CN(c2cccc(F)c2)S(C)(=O)=O)cc1`, the inhibition is -6% (inactive).

For `Cc1cccn2c(CNCC(C)Oc3cccnc3)c(C(=O)N3CCOCC3)nc12` (configuration not stated), the inhibition was -5% (inactive).

As for `CC[C@@H]1CCCCc2ccccc2[C@@H](C(=O)C[C@H](O)CC(C)=O)OC1=O`, the inhibition was -4.4% (inactive).

Regarding `COCCNc1ncnc2c1ncn2[C@H]1CN(Cc2ccc(OC)cc2)C[C@@H](CO)O1`, the inhibition was 0.2% (inactive).

As to `Cc1ccc(S(=O)(=O)NCC(=O)NNC(=O)c2ccc(Br)cc2)cc1C`, the inhibition was -1.3% (inactive).

For the compound `CC1CCC(CN2CCN=C2N(C)C)CC1` (configuration not stated), the inhibition is 8.2% (inactive).

As to `CNc1nc2c(C)cccn2c(=O)c1C=Nc1ccc(OC)cc1`, the inhibition is -1.8% (inactive).

Take `CC(=O)C[C@H](O)CC(=O)[C@@H]1OC(=O)[C@@H](C)C/C=C\Cc2ccccc21`: the inhibition was -0.2% (inactive).

In the case of `Cc1ccc(S(=O)(=O)N2CCN(C(=O)c3cc(S(=O)(=O)N4CCOCC4)ccc3F)CC2)cc1`, the inhibition is -3% (inactive).

In the case of `COc1ccc(CC(=O)N[C@@H]2c3cc(OC)c(OC)cc3C[C@H]2OCc2ccccc2)cc1`, the inhibition was -2.2% (inactive).

With `CN(C)c1ccc(N/C=C/C(=O)C(F)(F)F)cc1`, the inhibition is 0.5% (inactive).

Turning to `CCCNC(=O)C[C@@H]1CC[C@@H]2[C@H](COC[C@H](O)CN2C(=O)c2cc(Cl)cc(Cl)c2)O1`, the inhibition is -2.9% (inactive).

Turning to `C=CCn1c(CCNC(=O)c2ccccc2F)nnc1SCC(=O)Nc1ccc(OC)cc1`, the inhibition was -1.4% (inactive).

As to `CCOC(=O)C1C(C)C(C(C)(C)C)N(S(=O)(=O)c2ccc(C)cc2)C1c1ccccc1` (configuration not stated), the inhibition is -9.6% (inactive).

Consider `CC(Oc1ccccc1)C(=O)Nc1c2c(nn1-c1ccccc1)CS(=O)C2` (configuration not stated), for which the inhibition is -4% (inactive).

Regarding `COc1ccc(Oc2cn[nH]c2-c2ccc(OC)cc2O)cc1`, the inhibition is 60.1% (active).

In the case of `COc1ccc2c(c1)c(=Cc1ccc(N(C)C)cc1)c1cc(-c3ccccc3)[n+](C)n12`, the inhibition is 95.4% (active).

Turning to `CCO/C=C1\C(=O)N(c2ccc(OCC)cc2)C(=O)c2ccccc21`, the inhibition is -2.4% (inactive).

With `CC(C)OC(=O)CC(=O)CC(O)c1cccc([N+](=O)[O-])c1` (configuration not stated), the inhibition is -10.1% (inactive).

Turning to `Nc1c(C(=O)c2cccs2)sc2nsc(SCCN3CCCCC3)c12`, the inhibition was 94.6% (active).

`CCN1C(=O)[C@H]2[C@@H](c3ccc(-c4ccc(F)cc4)cc3)N[C@@](Cc3ccccc3)(C(=O)OC)[C@H]2C1=O`: the inhibition was 97.9% (active).

`O=C(CSc1ccccc1)Nc1cc(Cl)ccc1Oc1ccccc1`: the inhibition is -1.8% (inactive).

Consider `Cc1ccc2oc(C(=O)N3CCN(C)C[C@@H]3C(C)C)c(C)c2c1`, for which the inhibition was 1.3% (inactive).

Take `C=C(C)CNC(=S)Nc1ccc(S(=O)(=O)Nc2cnc3ccccc3n2)cc1`: the inhibition was 9.1% (inactive).

As to `O=C(Nc1ccccc1)c1cccnc1Nc1ccccc1`, the inhibition was 99.9% (active).

Consider `COc1ccc2c(c1)C(=C(C#N)C#N)C(=O)N2CCc1ccccc1`, for which the inhibition is 97.9% (active).

For the compound `COc1ccc(Br)cc1CN(C)CC(=O)Nc1cc([N+](=O)[O-])ccc1OC`, the inhibition was 0.6% (inactive).

With `COc1ccc(NC(=O)C(C)SCc2ccccc2)cc1` (configuration not stated), the inhibition is -0.5% (inactive).

Turning to `CCCCc1ccc(NC(=S)NCCCN2CCOCC2)cc1`, the inhibition was 67% (active).

For `COc1cccc(-c2sc3ccc(OC)cc3c2-c2ccc(OCCN3CCCCC3)cc2)c1`, the inhibition is 14.7% (inactive).

Consider `CC(=O)Nc1ccc(NC(=O)CSc2nnnn2C2CCCCC2)cc1`, for which the inhibition is -2.8% (inactive).

On to `Cc1nc(SCC(=O)c2ccccc2)c([N+](=O)[O-])[nH]1`, for which the inhibition is 0.6% (inactive).

With `O=S(=O)(Nc1ccc2ccccc2c1)N1CCCCC1`, the inhibition was -2.7% (inactive).

Turning to `O=C(NC(=O)c1ccccc1N1CCCCC1)Nc1ccc(Br)cc1`, the inhibition is 84.6% (active).

Regarding `COc1ccccc1CN1CCN(C(c2ccccc2)c2ccccc2)CC1`, the inhibition was 69.5% (active).

Take `CC(O)CN(Cc1ccc(Cl)cc1)CC(C)O` (configuration not stated): the inhibition was 0.5% (inactive).

For `CN(c1ccccc1)S(=O)(=O)c1ccc(NC(=O)COc2ccccc2)cc1`, the inhibition was 16.3% (inactive).

With `CC(C)(C)NC(=O)CN(Cc1cccs1)C(=O)CNS(=O)(=O)c1ccccc1`, the inhibition is -2.2% (inactive).

As to `CCN(CC)CCCC(C)n1c2nc(=O)[nH]c(=O)c-2nc2cc(Cl)ccc21` (configuration not stated), the inhibition is -0.7% (inactive).

`Cc1ccccc1OS(=O)(=O)c1cccc([N+](=O)[O-])c1`: the inhibition was -1.4% (inactive).

In the case of `CC(C)(C)NS(=O)(=O)CC12CCC(CC1=O)C2(C)C` (configuration not stated), the inhibition was -2.4% (inactive).

Regarding `COc1ccc(OC)c(NC(=O)CN(C)CCOc2ccc(Br)cc2)c1`, the inhibition was 93.7% (active).

Turning to `CC1(C(=O)NCc2ccccc2)CSCC(=O)N1CCCN1CCOCC1` (configuration not stated), the inhibition was 4.3% (inactive).

Consider `O=C(NCc1ccccc1)C(c1ccccc1)N(C(=O)c1csnn1)c1ccc(F)cc1` (configuration not stated), for which the inhibition is 56.4% (active).

On to `CCc1cc(C(=O)N(CC)CC(=O)Nc2c(F)cccc2F)sc1C`, for which the inhibition is 18.1% (inactive).

On to `CC(=O)Nc1ccc(-c2csc(NC(=O)Nc3ccccc3)n2)cc1`, for which the inhibition was 104% (active).

In the case of `COc1ccc(-c2cc(NC=O)c3ncc(-c4cc(OC)c(OC)c(OC)c4)n3c2)c(OC)c1`, the inhibition is 28.6% (inactive).

Take `CCCn1nc(C(=O)Nc2ccc3nc(C)sc3c2)c2ccccc2c1=O`: the inhibition was -2.4% (inactive).

Regarding `CC(C)Cc1nnc(NC(=O)CN2C(=O)NC3(CCCCC3)C2=O)s1`, the inhibition was -0.9% (inactive).

As to `COCCNc1nc(Nc2ccccc2Cl)c2sc(-c3ccccc3)cc2n1`, the inhibition was 47.2% (inactive).

For `CCCCCn1c(=O)[nH]c2cc(C(=O)NCCCN3CCCCC3C)ccc2c1=O` (configuration not stated), the inhibition is -0.7% (inactive).

As for `Cc1cccc(NC(=O)c2cccc(C(=O)Nc3cccc(C)c3C)n2)c1C`, the inhibition was -1.9% (inactive).

Regarding `COc1ccc(Cl)cc1C(=O)OCC(=O)NCc1cccs1`, the inhibition is 20.4% (inactive).

In the case of `CCCS(=O)(=O)N1CCC(CCOc2ccccc2)(C(=O)OCC)CC1`, the inhibition is -2.2% (inactive).

For the compound `O=C(Nc1ccccc1)c1ccccc1Br`, the inhibition was -1.5% (inactive).

Consider `COc1ccc(C2CC(c3cccs3)=NN2C(=O)CSc2nnc(N)s2)cc1OC` (configuration not stated), for which the inhibition is -3.2% (inactive).

Regarding `O=C(NCc1ccc(F)cc1)C(c1ccccc1)N(C(=O)c1csnn1)C1CC1` (configuration not stated), the inhibition is -3.2% (inactive).

For `OC(COc1ccc(CN2CCSCC2)cc1)CN1CCCCC1` (configuration not stated), the inhibition is 19.9% (inactive).

As to `CCOc1cnc(-c2c(-c3ccccc3Cl)noc2C)o1`, the inhibition was 1.2% (inactive).
